Results reported in PubChem BioAssay AID624417 (National Center for Advancing Translational Sciences (NCATS), 2012).
Out of some 410,000 compounds screened, about 6,400 (1.6%) were called active. Inconclusive results (about 20%) are left out. Calls follow the shape of the dose curve; as a rule, active = well fitted inhibition curve with a large enough effect; inconclusive = small, poorly fitted or top-dose-only effect; inactive = no such curve, though single readings can be large or run the other way. What follows is part of a selection rich in actives, with near analogues and random picks from the rest.

Target: Glucagon-like peptide 1 receptor (Homo sapiens) (UniProt P43220)
Assay: qHTS of GLP-1 Receptor Inverse Agonists (Inhibition Mode); also: nearly all actives have a fitted effect of over 55% in size
Conditions: HEK293 GLP-1R CRE-luciferase, luminescence, 24 h, GLP-1R form is constitutively active; series mostly up to 38.3 µM; activity change, negative = inhibition: at the top concentration
In short: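 Cells are plated, allowed 12 hours at 37 deg C, then treated with compounds for 24 hr before luciferase detection reagent is added and luminescence is read after 12 min at room temperature. The HEK293 line carries constitutively active GLP-1R with a cAMP-responsive reporter.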
% is scaled to controls: 0 for no effect and ±100 for the full control effect; potency is read from the fitted curve at half-maximal effect.

Glucagon-like peptide 1 receptor (Homo sapiens), sequence (P43220 whole entry, looked up): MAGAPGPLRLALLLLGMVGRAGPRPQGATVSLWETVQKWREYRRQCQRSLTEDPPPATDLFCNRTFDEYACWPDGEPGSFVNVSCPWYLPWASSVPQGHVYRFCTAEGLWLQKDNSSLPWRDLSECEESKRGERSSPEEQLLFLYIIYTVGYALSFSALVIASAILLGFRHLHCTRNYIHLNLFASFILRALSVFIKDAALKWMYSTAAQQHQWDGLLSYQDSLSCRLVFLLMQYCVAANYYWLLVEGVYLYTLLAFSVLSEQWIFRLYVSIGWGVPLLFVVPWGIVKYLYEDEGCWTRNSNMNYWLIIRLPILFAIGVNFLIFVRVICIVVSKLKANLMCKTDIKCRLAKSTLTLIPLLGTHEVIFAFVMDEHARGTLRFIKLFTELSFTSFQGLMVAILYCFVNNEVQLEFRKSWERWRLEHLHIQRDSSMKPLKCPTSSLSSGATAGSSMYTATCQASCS

Activity change, negative = inhibition, inactive:
O=C(O)c1cccc(NC(=S)N/N=C/c2c[nH]c3ccccc23)c1 -14.5%
CCCC(=O)N1CCC1(C)C(=O)NCc1ccc(C(C)C)cc1 (configuration not stated) 17.7%
CCOC(=O)N1CCN(Cc2nc(Cc3cccc(C(F)(F)F)c3)no2)CC1 -5.14%
COc1cccc(-c2cccc(NC(=O)C3CCN(C4CCC4)CC3)c2)c1 -12.5%
Cc1ccc([C@@H]2CC(=O)[C@@H]3CN(S(=O)(=O)c4ccc(C)cc4)[C@H](c4ccccc4F)C[C@@H]3N2S(=O)(=O)c2ccc(Cl)cc2)cc1 -28%
CCC(=O)N1CCC(C)(C(=O)Nc2cc(OC)c(OC)c(OC)c2)C1 (configuration not stated) 4.97%
CSc1ncccc1C(=O)NCC(c1ccco1)N1CCCCC1 (configuration not stated) 13.5%
O=C(N/N=C/c1ccc(OC(=O)c2ccccc2Cl)cc1)c1ccc(O)cc1 -23.4%
COC(=O)c1ccc(Oc2nc(Nc3ccc(F)cc3)nc(N3CCCC3)n2)cc1 2.41%
O=C(NCc1ccncc1)c1cccc(NS(=O)(=O)c2ccc(F)c(F)c2)c1 -12.2%
C[C@H]1CN([C@@H](C)CO)C(=O)CCCn2cc(nn2)CO[C@@H]1CN(C)S(=O)(=O)c1ccc(-c2ccccc2)cc1 34%
COc1ccc(C(C)(NC(C)=O)c2nc(-c3ccc(S(C)(=O)=O)cc3)cs2)cc1 (configuration not stated) -9.28%
CCOn1c(SC(C)C)nc2ccccc2c1=O -1.53%
Cc1ccccc1NC(=O)Cc1nc(COC(=O)CNC(=O)c2ccc(Cl)cc2Cl)cs1 4.36%
CC(C)C1CC2=C(C(=O)OC(C)(C)O2)C(c2ccc(F)cc2)O1 (configuration not stated) -19.2%
CSc1ccc(CCNC(=O)C2CCN(c3nnc(-n4cccc4)s3)CC2)cc1 -22.2%
O=C1NC[C@H](Cc2ccc(O)cc2)N(C[C@H]2CCCN2C[C@H](Cc2ccccc2)N2C[C@H](Cc3ccccc3)N(CCc3ccccc3)C(=O)C2=O)C1=O 9.65%
CCc1ccccc1OCC(=O)Nc1nnc(C2CC2)s1 10.4%
Cc1nn(Cc2ccccc2)c(C)c1CNC(=O)c1ccc(F)c(S(=O)(=O)N2CCOCC2)c1 -18.7%
CC1(C(=O)Nc2cccc3cccnc23)CCN1C(=O)CCC1CCCC1 (configuration not stated) -3.58%
CCC1NC(=O)c2cccnc2-n2c1nc1ccc(C)cc1c2=O (configuration not stated) -5.41%
CCc1ccccc1NC(=S)Nc1cc(OC)c(NC(=O)C(C)C)cc1OC -3.86%
Cc1ccc(C)c(OCC(=O)N2CCN(C(=O)c3ccco3)CC2)c1 0%
COc1ccc(OC)c(CN2C(=O)CCC2(C)c2nnnn2Cc2ccccc2)c1 (configuration not stated) 23.1%
CCOc1ccc(-c2noc(CCC(=O)NC3CCCC3)n2)cc1OC 2.22%
CCOC(=O)c1[nH]ncc1CN1CCCC(C(=O)c2ccc(OC)cc2C)C1 (configuration not stated) -2.62%
COc1ccccc1NC(=O)CC(NCCN(C)C)C(=O)O (configuration not stated) 3.36%
COc1ccc2c(c1)CCCO[C@]21O[C@H](CCO)C[C@H](O)[C@H]1O -1.05%
O=C(CN1CCCCCC1)Nc1ccc(Br)cc1[N+](=O)[O-] -24.9%
O=C1c2ccccc2C(c2nc3ccccc3[nH]2)N1c1ccccc1 (configuration not stated) 19.2%
CCC(=O)Nc1ccc(C(=O)N2CCN(C(=O)c3ccco3)CC2)cc1 9.34%
Cc1nc2ccccc2c(=O)n1NC(=O)c1ccccc1 -2.48%
CCN(CC)C(=O)C1CCCN(Cc2cccc(Cl)c2)C1 (configuration not stated) 10.3%
C=C1C(=O)OC2C1CCC(C)=CCCC1(C)OC21 (configuration not stated) -8.11%
Brc1ccc(Nc2c3c(nc4ncnn24)CCC3)cc1 8.88%
COc1ccccc1NC(=S)NC(=O)C(C)C 0%
CCOC(=O)N1CCN(C(=O)C[C@@H]2C[C@@]3(C(=O)OC)CC(C)(C)CC=C3N(Cc3ccco3)C2=O)CC1 -19.4%
Cc1ccc(S(=O)(=O)N2C[C@]3(O)C[C@@H]4C(=O)N(c5ccccc5)C(=O)[C@@H]4C[C@]3(OC(=O)NC3CC3)C2)cc1 6.42%
CC(C)c1cc(C(=O)N(C)C2CCCN(Cc3ccccc3F)C2)n(C)n1 (configuration not stated) -8.11%
CCCCNC(=O)c1ccc(-n2c(=S)[nH]c3ccccc3c2=O)cc1 11.5% [at 7.66 µM]
O=C1OCCC1=COCCCCOC=C1CCOC1=O 10.1%
COCCNC(=O)C1(C)CCCN(Cc2cccc(F)c2)C1 (configuration not stated) -17.9%
C[C@H]1CN([C@@H](C)CO)C(=O)CCCn2cc(nn2)CO[C@@H]1CN(C)C(=O)Nc1ccccc1 9.62%
CCc1nc2ccc(C(=O)N3CCN(S(=O)(=O)CC)CC3)cn2c1N(C=O)CCC(C)C 22%
Cc1ccc(S(=O)(=O)N[C@H](CO)C(C)C)cc1 16.6%
Cc1ccc([C@H]2C[C@H](O)[C@@H](n3cc(COC(=O)c4ccccc4)nn3)CN2CC2CCCCC2)cc1 1.35%
Cc1ccc(C(=O)NC(C)C(c2cccs2)N2CCOCC2)cc1C (configuration not stated) -10.4%
O=C(CN1CCN(c2ccccc2)CC1)Nc1ccc(F)cc1 -1.18%
CCN(CC)S(=O)(=O)c1ccc(Cl)c(C(=O)NCCN2CCOCC2)c1 12.5%
CCCCNC(=O)c1nc(C2CCN(S(=O)(=O)c3ccc(F)c(F)c3)CC2)oc1-c1cccc(C(F)(F)F)c1 28.4%
CCCNC(=O)c1cc(C2CCCCN2S(=O)(=O)c2cn(C)cn2)on1 (configuration not stated) 14.7%
N#Cc1ccc(C(C(=O)NCc2ccccc2)n2c(=O)c(-c3ccco3)nc3ccccc32)cc1 (configuration not stated) -11.9%
CCOC(=O)[C@]12CCC=C1N(Cc1ccco1)C(=O)[C@H](CC(=O)N1CCSCC1)C2 8.51%
CC(C)CCNC(=O)c1[nH]c(C(F)(F)F)nc1-c1ccccc1 -2.13%
Cc1ccccc1S(=O)(=O)NC(=O)C1(C)CCN1C(=O)Cc1ccc(Cl)cc1Cl (configuration not stated) -6.45%
C[C@H](CO)N1C[C@H](C)[C@@H](CN(C)S(=O)(=O)c2ccc(F)cc2)OCc2cnnn2CCCC1=O -1.3%
CC(C)CN1CCC1(C)C(=O)Nc1ccc(OC(F)F)cc1 (configuration not stated) -21%
O=C(O)C(=Cc1ccc([N+](=O)[O-])cc1)CCc1ccccc1 3.42%
OC[C@H]1O[C@@H](c2nc(-c3nc(-c4ccc(F)cc4)no3)cs2)[C@H](O)[C@@H](O)[C@H]1O 0.715%
COC(=O)C1(C(=O)OC)C/C=C\CN(S(=O)(=O)c2ccccc2[N+](=O)[O-])CCC1 15.5%
O=C1NC[C@H](CCCCN2C[C@H](Cc3ccccc3)N(Cc3ccccc3)C(=O)C2=O)N(CCc2ccc(O)cc2)C1=O 8.51%
O=C(OCCOc1ccccc1F)c1cc(S(=O)(=O)N2CCOCC2)ccc1F 1.47%
O=S(=O)(c1ccccc1)N1CCc2ccccc21 -1.14%
Cn1c(S(=O)(=O)O)nc2ccccc21 10.8%
Cc1nc2ccccc2nc1N/N=C/c1ccc(O)cc1O -9.04%
Cc1ccc(NC(=O)CN2C(=O)C(c3ccc(F)cc3)=NC23CCCCCC3)c(C)c1 -6.38%
COc1cccc(N2CCN(CC(=O)Nc3ccnn3C3CCCC3)CC2)c1 -24.6%
Cc1cc(Br)cn2c(Cc3ccsc3)c(-c3ccc(C#N)cc3)nc12 -7.25%
COc1cccc(/C=C2\SC(=S)N(CCCC(=O)N3CCOCC3)C2=O)c1 -18.9%
COc1ccc(CSc2nc(N3CCOCC3)c3c(c2C#N)CC(C)(C)OC3)cc1 -7.76%
CC1(C(=O)NS(=O)(=O)Cc2cccc(Cl)c2)CCN1C(=O)Cc1ccc(Cl)cc1Cl (configuration not stated) -14%
CNC[C@H]1OCc2cnnn2CCCC(=O)N([C@H](C)CO)C[C@@H]1C 26.7%
COc1ccc(NC(=O)c2sc(=O)n(Cc3ccc(S(=O)(=O)N(C)C)cc3)c2C)cc1 15.2%
CCCCCCSc1ccc([C@@H]2[C@H]3C(=O)N(CC)C(=O)[C@H]3[C@]3(C(=O)OC)CCCCN23)cc1 -8.07%
CCNC(=O)C1CCCN(C(=O)c2ccc(OC)cc2OC)CC1 (configuration not stated) 20.1%
COc1cc2nnn(-c3ccncc3)c2cc1OC 25.3%
O=C1c2ccccc2C(=O)N1Cc1cc(-c2ccccc2Cl)no1 9.44%
COc1ccc(C(=O)O)cc1S(=O)(=O)NC1CCN(Cc2ccccc2)CC1 7.59%
Cc1ccc(C)c(C(O)c2ncc(-c3cccc4ccccc34)[nH]2)c1 (configuration not stated) -13.6%

Potency, inactive:
Cc1cc(C)n2c(Nc3c(C)cccc3C)c(CCc3ccccc3)nc2n1
COc1ccc([C@H]2C[C@@H](n3cc(COC(=O)c4ccccc4)nn3)[C@H](O)CN2C(=O)c2cccs2)cc1

Potency, active:
CN(C)CCCNC(=S)N1CCN(c2nc(-c3ccccc3)cs2)CC1 3.98 µM
OCCNc1nc(Nc2ccc(Cl)c(Cl)c2)nc2ccccc12 3.98 µM
O=C(NNc1cc(Cl)cc(Cl)c1)c1c(F)cccc1Cl 10 µM
CCCN(CC(=O)Nc1ccccc1C)C(=O)c1ccc2[nH]c3c(c2c1)CC(C)CC3 (configuration not stated) 5.62 µM
O=C(NNc1ccccc1Cl)C(O)(c1cccc(C(F)(F)F)c1)c1cccc(C(F)(F)F)c1 3.98 µM
CCOc1ccc(NS(=O)(=O)c2ccc(C(=O)NCC(c3ccccc3OC)N3CCCC3)cc2)cc1 (configuration not stated) 11.2 µM
COc1ccc(-c2nc3ccccc3n2CCC(C)C)cc1OC 8.91 µM
CC(Nc1nc(N2CCN(CCO)CC2)nc2ccccc12)c1ccccc1 (configuration not stated) 4.47 µM
COc1ccc(C(=O)O/N=C(\N)Cc2ccc(Cl)cc2Cl)cc1OC 8.91 µM
CCOc1cccc(C(=O)Nc2cnn(Cc3ccccc3)c2)c1 10 µM
O=C(NCc1ccccc1)C1=C[C@@H](C2CCCCC2)C[C@@H](OCc2ccc(CO)cc2)O1 10 µM
CC(C)c1cc(C(=O)N/N=C/C(Br)=C/c2ccccc2)n[nH]1 8.91 µM
COc1ccc(CCC(=O)NCCc2csc(-c3ccc(Cl)cc3)n2)cc1 10 µM
Cc1cc(F)ccc1N1CCC(N2CCN(C)C(CCO)C2)CC1 (configuration not stated) 4.47 µM
Cc1ccc(CN(N=Nc2nonc2N)c2nonc2N)c(C)c1 2.82 µM
CC(C)c1ccc2c(c1)c(SC(C)(C)C)c(CC(C)(C)C(=O)O)n2Cc1ccc(Cl)cc1 2.82 µM
CCOC(=O)C1(CCOc2ccccc2)CCN(Cc2cc(OC)cc(OC)c2)CC1 10 µM
CN(Cc1ccccc1)C(=O)COC(=O)c1ccccc1Nc1ccccc1 12.6 µM
Cc1ccc(C(=O)N/C(=C/c2ccc(-c3cccc([N+](=O)[O-])c3)o2)C(=O)NCCCN(C)C)cc1 10 µM
FC(F)Oc1ccccc1C1CC(c2ccc(Br)s2)Nc2ncnn21 (configuration not stated) 7.94 µM
COc1ccc(CN(C)C(=S)Nc2ccc(Cl)cc2Cl)cc1 7.08 µM
